Rin1 Abl inh – inhibitors of human Rin1-Abl protein interaction | TR-FRET Rin1/Abl binding, biochemical | inhibition, % at 7.35 µM | AID 588664 | 360,000 compounds, 0.4% hits; in the data active = inhibition above about 5%, passing the limit was not always enough
p97 ATPase inh – inhibitors of human p97 ATPase | 220,000 compounds, 0.42% hits | P55072 | inhibition, % at 8 µM | recombinant p97 ATPase, Kinase-Glo ATP luminescence, 3 h | AID 1481; in the data active = inhibition above about 15%;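 also: 0% = DMSO vehicle and 100% = wells lacking enzyme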
LYPLA2 counter – LYPLA2 (human) inhibition in PME1 counter-screen | 320,000 compounds, 0.38% hits | O95372 | recombinant LYPLA2, FP-Rh probe fluorescence polarization | inhibition, % at 5.9 µM | AID 2177;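 active = inhibition above the screen-wide mean plus 3 SD, limit set per campaign, cut at about 26% in these data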;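 also: 0% = LYPLA2 with DMSO and 100% = wells lacking LYPLA2 enzyme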
Target sequence (O95372 whole entry, looked up): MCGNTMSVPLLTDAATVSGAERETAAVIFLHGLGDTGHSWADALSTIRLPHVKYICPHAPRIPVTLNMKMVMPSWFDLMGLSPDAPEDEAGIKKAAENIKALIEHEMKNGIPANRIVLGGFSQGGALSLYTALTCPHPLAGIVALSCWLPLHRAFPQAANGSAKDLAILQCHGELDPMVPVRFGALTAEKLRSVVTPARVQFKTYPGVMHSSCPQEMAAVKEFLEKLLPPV
Hck Nef HTS – inhibitors of human Hck kinase activated by Nef. P08631. Recombinant Hck-YEEI plus Nef, Z-Lyte FRET kinase assay. inhibition, % at 20 µM. 220,000 compounds, 0.68% hits. AID 463187;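 active = Hck-Nef kinase inhibition above about 50%, limit read from the data; inactive = inhibition below that limit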;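 also: 0% = DMSO with Hck plus Nef and 100% = Hck alone without Nef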
LYPLA1 counter – counter-screen for PME1 inhibitors: inhibitors of human LYPLA1; O75608; recombinant LYPLA1, FP-Rh probe fluorescence polarization; inhibition, % at 5.9 µM; 320,000 compounds, 0.16% hits; AID 2174;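 active = inhibition above the mean of all tested compounds plus 3 SD, set per campaign, cut at about 14% in these data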;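 also: inhibitors block serine hydrolase probe labeling of LYPLA1 so polarization falls; 0% = enzyme with DMSO and 100% = wells lacking LYPLA1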
Target sequence (O75608 whole entry, looked up): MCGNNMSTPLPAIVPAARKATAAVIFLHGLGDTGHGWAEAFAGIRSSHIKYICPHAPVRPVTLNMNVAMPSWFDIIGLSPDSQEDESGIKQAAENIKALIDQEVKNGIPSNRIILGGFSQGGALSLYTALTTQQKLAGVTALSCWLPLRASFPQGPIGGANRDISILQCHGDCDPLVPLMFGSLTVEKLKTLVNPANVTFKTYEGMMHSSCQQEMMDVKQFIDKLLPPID
PREPL inhibitor – human PREPL enzyme inhibition. 320,000 compounds, 0.68% hits. inhibition, % at 5.96 µM. Q4J6C6. AID 2751. recombinant PREPL, fluorescence polarization activity-based probe; in the data active = inhibition above about 43%;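 also: 0% = enzyme with DMSO and 100% = wells lacking enzyme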
p97 inh conf – confirmation of human p97 ATPase inhibitors. AID 1517. 760 compounds, 44% hits. inhibition, % at 8 µM. recombinant p97 ATPase, Kinase-Glo ATP luminescence. shares compounds with p97 ATPase inh;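 active = percent inhibition of p97 ATPase above a set limit, the primary screen's mean plus 3 SD, cut at about 15% in these data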;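 also: 0% = DMSO wells and 100% = wells lacking p97 protein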
* marks the source's active call; other numbers are inactive results; nt = no result shown. Sampled rows, rich in hits. Any-hit rate of the full collection: about 1.7%.

SMILES	Rin1 Abl inh	p97 ATPase inh	LYPLA2 counter	Hck Nef HTS	LYPLA1 counter	PREPL inhibitor	others
CS(=O)(=O)c1ccc(C2=C(CNC(=O)c3cccs3)[C@H]3CC[C@@H](C2)N3CCOc2ccccc2)cc1	-1.3	nt	nt	nt	nt	nt
Nc1cccc(SC2CC(=O)N(c3ccc(Cl)cc3C(=O)c3ccccc3)C2=O)c1 (centres undefined)	0.2	nt	nt	nt	nt	nt
Cc1ccc(N2C(=O)NC(=O)/C(=C\c3ccc(N4CCOCC4)cc3)C2=O)cc1	3.2	0.4	-3.1	4.6	-1.4	2.0
CCn1nc(-c2cccs2)nc2c(=O)n(C)c(=O)nc1-2	19.9*	nt	nt	nt	nt	nt
Cn1cccc1/C=C1\C(=O)NC(=O)N(CCC2=CCCCC2)C1=O	0.8	3.0	nt	7.3	nt	nt
COc1ccc(CN2Cc3cc(-c4ccc(OC)cc4)ccc3-n3nncc3C2)cc1	-0.6	nt	nt	nt	nt	nt
COc1cccc(N2C(=O)NC(=O)/C(=C/c3ccc4c(c3)Cc3ccccc3-4)C2=O)c1	-2.6	1.4	2.1	115.5*	-4.5	-12.0
CC(C)OC(=O)c1c(N)n(CC2CCCO2)c2nc3ccccc3nc12 (centres undefined)	-3.2	26.5*	-2.6	30.7	-0.4	-4.3	p97 inh conf=0.2
O=C1NC(=O)N(CCC2=CCCCC2)C(=O)/C1=C\c1cccs1	0.3	7.5	-3.6	50.5*	-7.0	-4.3
COc1cc(C(c2c(C)[nH]n(-c3ccccc3)c2=O)c2c(C)[nH]n(-c3ccccc3)c2=O)cc(OC)c1OC	9.7*	20.3*	6.0	1.1	2.7	4.9	p97 inh conf=7.3
NC(Cc1cc(O)c(O)cc1O)C(=O)O (centres undefined)	nt	nt	2.9	nt	-24.5	67.0*
C[C@@H]1CN([C@H](C)CO)C(=O)CCCn2nncc2CO[C@H]1CN(C)C(=O)Oc1cccc2ccccc12	-3.6	nt	nt	nt	nt	nt
Cc1ccnc(NC(=O)CCCc2ccc(N(CCCl)CCCl)cc2)n1	2.8	nt	nt	nt	nt	nt
CC(C)[C@H]1C(=O)N2CCC[C@H]2[C@]2(O)O[C@](NC(=O)[C@@H]3C=C4c5cccc6[nH]cc(c56)C[C@H]4N(C)C3)(C(C)C)C(=O)N12	-1.8	1.3	5.7	-3.1	1.7	46.1*
COC(=O)c1nc(-c2ccc3c(n2)C(=O)C(N)=C(OC)C3=O)c(N)c(-c2ccc(OC)c(OC)c2O)c1C	-0.7	16.9*	-1.6	16.7	2.1	3.7	p97 inh conf=33.6*
N[C@@H](CCl)C(=O)O	-0.5	nt	1.5	nt	-0.4	-12.0
Cc1ccc(N2C(=O)NC(=O)/C(=C\c3ccc([N+](=O)[O-])o3)C2=O)cc1	nt	3.6	-12.6	50.2*	-4.0	-9.7
Cc1ccccc1CN1Cc2cnnn2-c2ccccc2C1C#N (centres undefined)	-0.8	nt	nt	nt	nt	nt
CCOc1ccc(-n2c(-c3cccs3)nc3ccccc3c2=O)cc1	3.2	2.1	4.3	16.9	3.5	-0.2
CC(C)CCOC(=O)c1c(N)n(CC2CCCO2)c2nc3ccccc3nc12 (centres undefined)	3.8	2.5	4.3	16.2	-1.9	4.3
O=C(O)C1C2c3ccccc3C(O)C1(C(=O)O)c1ccccc12 (centres undefined)	0.1	nt	nt	nt	nt	nt
Cc1ccc(N2C(=O)/C(=C/c3ccc(CN(CCC#N)S(C)(=O)=O)o3)C(=O)NC2=S)cc1	5.2*	2.5	-4.0	2.8	-8.0	0.5
Cc1ccc(/C=C2\C(=O)NC(=S)N(c3ccc(F)cc3)C2=O)s1	-4.7	1.7	-8.4	98.5*	-4.1	-1.6
O=C1NC(=S)N(Cc2ccco2)C(=O)/C1=C\c1cccs1	nt	40.8*	nt	97.5*	nt	nt
O=C1NC(=O)C(=Cc2ccc(Oc3ccc([N+](=O)[O-])cc3)cc2)C(=O)N1	2.3	1.4	38.3*	29.9	5.5	-14.8
CCCCn1c(NC(=O)c2ccco2)c(C(=O)OCC)c2nc3ccccc3nc21	4.4	33.3*	13.0	13.5	6.9	6.4	p97 inh conf=34.8*
COc1ccc2[nH]cc(C3=CCNCC3)c2c1	nt	nt	0.1	nt	0.5	50.7*
CC(C)C[C@H]1C(=O)N2CCCC2[C@]2(O)O[C@](NC(=O)[C@@H]3C=C4c5cccc6[nH]cc(c56)CC4N(C)C3)(C(C)C)C(=O)N12 (some centres undefined)	-3.9	10.3	4.4	2.0	0.5	37.4
Cc1ccccc1NC(=NCCCN1CC1)Nc1ccccc1C	-1.1	nt	nt	nt	nt	nt
